FBW7 act: activators of human E3 ligase FBW7 | Q969H0 | AlphaScreen FBW7–phospho-cyclin E peptide binding, activator screen | normalized activity (activation), % at 26.1 µM | actives 0.13% (n = 650,000) | AID 1259310; in the data active means normalized activity above about 1.9%;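 further: purified mutant Fbw7 with reduced substrate affinity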
TEAD-YAP inh: TEAD-YAP interaction inhibition. actives 1.4% (n = 640,000). AID 1259422. HEK-TIYL cells, TEAD-Gal4/YAP UAS-luciferase luminescence. inhibition, % at 9.12 µM; in the data active means inhibition above about 32%;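 further: 0% = median of test compound wells and 100% = reference inhibitor wells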
MITF primary: human MITF inhibition, primary screen; AID 1259374; actives 0.91% (n = 650,000); AlphaScreen MITF homodimerization, bead proximity signal; inhibition, % at 2.6 µM; O75030; in the data active means inhibition above about 50%;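 further: 0% = vehicle wells with protein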
GPR151 ag: activates the human receptor GPR151; AID 1508602; PathHunter beta-arrestin GPR151 cells, luminescence; activation, % at 11.2 µM; Q8TDV0; actives 1% (n = 650,000); in the data active means activation above about 4.9%;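 further: 0% = median of compound wells and 100% = cells with positive control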
Target sequence (Q8TDV0 whole entry, looked up): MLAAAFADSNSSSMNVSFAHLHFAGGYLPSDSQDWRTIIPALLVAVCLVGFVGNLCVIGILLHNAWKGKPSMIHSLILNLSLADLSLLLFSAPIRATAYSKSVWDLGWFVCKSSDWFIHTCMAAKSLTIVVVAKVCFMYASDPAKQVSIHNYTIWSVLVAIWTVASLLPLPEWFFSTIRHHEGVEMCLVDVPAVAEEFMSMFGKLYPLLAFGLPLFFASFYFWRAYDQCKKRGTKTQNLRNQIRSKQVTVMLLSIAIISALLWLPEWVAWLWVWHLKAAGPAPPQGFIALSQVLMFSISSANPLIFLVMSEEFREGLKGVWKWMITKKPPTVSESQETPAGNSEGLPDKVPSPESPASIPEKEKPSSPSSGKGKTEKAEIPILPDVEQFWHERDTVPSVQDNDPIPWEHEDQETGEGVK
GPR151 conf act: human GPR151 activation, confirmation screen; 6,700 tested, under 10 active; GPR151 PathHunter beta-arrestin cells, luminescence, 90 min; % of EA-reagent control over plate median; shares compounds with GPR151 ag; activation, % at 11.2 µM;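 active means mean percent activation across replicates above the confirmation screen cutoff of 4.91%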
GPR119 counter: counter-screen for GPR151 activators: effect on human GPR119. GPR119 PathHunter beta-arrestin cells, luminescence, 90 min; 0 = compound-well median, 100 = enzyme-acceptor control. shares compounds with GPR151 ag. activation, % at 11.2 µM. actives 0.3% (n = 6,700);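 active means mean percent activation in the counterscreen above 29.09%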;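 further: counterscreen on off-target GPR119 to flag nonselective hits from the GPR151 activator screen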
* hit, by the source's call; nt = not tested or not shown; ! = not confirmed by another sample. The list is not random: actives were taken first. Their share in the collection is about 3.5%.

SMILES	FBW7 act	TEAD-YAP inh	MITF primary	GPR151 ag	GPR151 conf act	GPR119 counter
COc1cc(C(=O)/C=C/Nc2ccccc2C)cc(OC)c1OC	-0.1	-28.7	1.4	2.2	nt	nt
CC(NC(=O)CC1S/C(=N/N=C/c2ccco2)NC1=O)C(=O)O (stereo not drawn)	0.0	2.7	9.6	5.7*	-0.8	-3.5
O=c1[nH]c2cc(Cl)c(Cl)cc2[nH]c1=O	0.2	-16.7	22.4	5.5*	-1.0	-4.2
C/C(=N/NC(N)=S)c1ccccc1[N+](=O)[O-]	0.1	5.8	-2.4	5.6*	-0.7	-8.1
COCCCNC(=O)CCCc1ccc(OC)c(C)c1	-0.4	8.3	-0.3	12.6*	-0.1	-5.7
CN1CCN(C(=O)c2cc(-c3cccs3)n(CC(=O)NCc3cccnc3)n2)CC1	-0.1	2.1	2.7	1.2	nt	nt
CCOC(=O)C1=C(C)N=c2s/c(=C/c3ccc(OC)cc3C)c(=O)n2C1c1ccccc1 (stereo not drawn)	-0.1	12.0	3.9	0.0	nt	nt
O=C(COc1ccc(Cl)cc1)NCCCS(=O)(=O)N1CCN(c2ncccn2)CC1	0.1	-8.7	1.6	7.5*	0.7	0.1
COC(=O)c1ccc[n+](CC(=O)c2ccc(Br)cc2)c1	0.5	-1.5	-0.3	6.2*	0.1	1.3
O=C(N/N=C\c1cccc([N+](=O)[O-])c1)c1ccc(O)cc1	-0.1	1.9	-24.1	-0.6	nt	nt
CC1Cc2cc(S(=O)(=O)NCCC(=O)NC3CCCC3)ccc2N1C(=O)C1CC1 (stereo not drawn)	-0.5	-5.1	-7.3	0.7	nt	nt
CN1C(=O)C(O)(CC(=O)c2ccc(F)cc2)c2ccccc21 (stereo not drawn)	0.0	0.7	-5.9	4.5	nt	nt
CCC(NC(=O)Cn1nnnc1CN1CCC(C)CC1)c1ccc(F)cc1 (stereo not drawn)	0.0	1.3	0.6	5.6*	0.2	-1.5
FC(F)(F)c1cccc(-c2cc(NCCCn3ccnc3)nc(-c3ccccn3)n2)c1	-0.8	6.5	20.8	0.6	nt	nt
CSc1cccc(N=CC2=C(O)CC(C)(C)CC2=O)c1	0.0	3.4	-10.9	7.1*	-0.7	-3.7
COC(=O)C1=C(C)NC(=O)C1(NC(=O)c1ccc(OC)c(OC)c1)C(F)(F)F (stereo not drawn)	-0.1	0.4	-8.7	12.5*	-0.4	-5.3
CC(C)(C)n1nc2c(c1NC(=O)c1c(F)cccc1F)CSC2	0.1	7.0	42.5	7.6*	-0.8	-6.8
CC(C)N(C(=O)CSc1nnc2c(n1)[nH]c1ccc(F)cc12)C(C)C	0.0	7.0	14.8	1.7	nt	nt
Cc1ccc(C)c(NC(=O)C23CCC(C)(C(=O)C2=O)C3(C)C)c1 (stereo not drawn)	0.0	-2.9	1.0	2.9	nt	nt
COC(=O)c1c(NC(=O)c2nn3c(C(F)(F)F)cc(-c4ccccc4)nc3c2Cl)sc2c1CCCC2	0.0	2.1	9.8	1.3	nt	nt
Nc1nccc(-c2cc(F)c3nc(C4COc5ccc(C(=O)NC6CCC6)cc5C4)[nH]c3c2)n1 (stereo not drawn)	-0.2	-2.3	6.2	-1.0	nt	nt
COC1=CC(=O)C[C@@H](C)[C@]12Oc1c(Cl)c(OC)cc(OC)c1C2=O	0.1	42.9*!	-6.7	5.4*!	0.4	2.0
CC(C)c1ccc(NC(=O)c2cc(S(=O)(=O)N3CCc4ccccc43)ccc2F)cc1	0.1	-10.7	0.2	7.4*	-1.1	-11.0
O=C(CSc1cccc[n+]1[O-])Nc1ccc(S(=O)(=O)N2CCCC2)cc1	0.4	2.6	-10.3	6.4*	0.0	-1.6
Cn1ccnc1C(O)c1cccs1 (stereo not drawn)	0.2	4.5	12.7	-0.7	nt	nt
SMILES	FBW7 act	TEAD-YAP inh	MITF primary	GPR151 ag	GPR151 conf act	GPR119 counter
Cc1ccc(NC2=C([N+](=O)[O-])CS(=O)(=O)C2)cc1	-0.1	-3.5	-1.6	6.5*	0.1	10.5
CCc1cc(-c2n[nH]c(C)c2-c2nc(C)cs2)c(O)cc1OC	0.0	10.4	4.5	8.0*	0.5	7.4
Cc1ccc(NC(=O)c2ccc(NCc3ccc(F)cc3)c([N+](=O)[O-])c2)c(C)c1	0.1	18.9	11.8	-0.8	nt	nt
COCCCNc1nc2nonc2nc1N1CCN2CCCC2C1 (stereo not drawn)	0.0	1.1	-7.5	-0.5	nt	nt
Cc1ccc(N)c(C(=O)O)c1Br	-0.2	-2.4	2.9	-0.4	nt	nt
c1coc(CNc2cc(-c3ccncc3)nc(-c3ccncc3)n2)c1	0.0	-0.1	-1.5	-0.1	nt	nt
COCCNC(=O)CNC(=O)c1nn(-c2ccc(OC)c(Cl)c2)c(=O)c2ccccc12	0.0	-6.8	9.5	0.1	nt	nt
CC1(CCc2ccccc2)NC(=O)NC1=O (stereo not drawn)	0.1	3.7	18.7	8.6*	0.8	11.8
Cc1cc(N(C)C)nc(NCCNC(=O)/C=C/c2ccccc2)n1	-0.2	19.4	12.7	5.7*	-0.2	-7.2
CCC(Br)C(=O)NCCc1ccc(OC)c(OC)c1 (stereo not drawn)	-0.1	4.1	0.4	5.2*	-0.7	9.0
N/C(=N/OCc1ccc(Cl)c(Cl)c1)c1nonc1N	0.3	-42.7	22.0	8.7*	-1.0	-2.8
CCCOc1ccc(/C(=N\O)C(C)(C)NO)cc1	0.1	-22.9	-14.3	-1.7	nt	nt
O=C(c1cc2ccccc2oc1=O)N1CCN(c2ccccc2)CC1	-0.1	-25.7	8.7	6.3*	0.5	4.7
COc1cc(Nc2ccnc(N3CCN(Cc4ccc5c(c4)OCO5)CC3)n2)cc(OC)c1OC	0.3	22.1	16.6	-1.2	nt	nt
O=C(CN1C(=O)COc2ccc(Cl)cc21)NC1CCCCCC1	0.1	-4.4	7.5	-0.4	nt	nt
Cc1cc(OCCNCCO)ccc1C(C)C	-0.1	-5.9	4.5	-0.4	nt	nt
O=C(CCC(=O)Nc1ccccc1Cl)NNC(=O)c1ccccc1[N+](=O)[O-]	-0.2	-2.6	-0.1	7.5*	-0.2	-2.8
COC(=O)c1cc(CNC(=O)C23CC4CC(CC(C4)C2)C3)cc(NC(=O)c2ccco2)c1	0.0	-25.9	-6.7	-0.7	nt	nt
CCOc1ccc(NCC(=O)N/N=C/c2ccccc2O)cc1	0.1	5.2	10.1	5.4*	0.7	-15.9
CCOc1ccc(-n2c(SCC#N)nc3c(sc(=S)n3-c3ccc(C)cc3C)c2=O)cc1	0.0	7.6	1.7	0.2	nt	nt
CCCCCn1c(N2CCCC2)nc2c1c(=O)[nH]c(=O)n2C	0.1	3.9	7.1	-0.3	nt	nt
Cc1cccc(NC2SC(=O)N(c3ccc(F)cc3)C2=O)c1 (stereo not drawn)	0.0	-27.1	16.2	5.6*	-0.5	-11.9
CCOc1ccc(CC(=O)Nc2ccc(I)cc2)cc1OCC	0.0	-5.0	6.3	6.0*	-0.3	-21.4
